Screens: PubChem BioAssay, National Center for Advancing Translational Sciences (NCATS)
Compounds with a hit are over-represented: about 12% of the library has one in this group of screens.
Sfp PPTase inh: blocks B. subtilis Sfp PPTase activity. Q9F4F7. Biochemical Sfp PPTase activity, qHTS. Potency, µM, inactives show largest response in the series, negative = inhibition, most hits filed as inhibitors. actives 3.5% (n = 310,000). AID 1490;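 further: the enzyme is Sfp with the accession as filed and its product quenches rhodamine fluorescence; 0% = enzyme reaction without inhibitor and -100% = no enzyme wells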
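Reaction rates are the 30-min fluorescence difference (ex 525, em 598 nm) in wells containing 15 nM Sfp, 5 uM rhodamine-CoA and 12.5 uM BHQ-2-YbbR at pH 7.6 with 10 mM MgCl2.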
BAZ2B inh: blocks human BAZ2B | Q9UIF8 | AlphaScreen BAZ2B-H3K14Ac peptide displacement | Potency, µM (titrated, usually from 114 µM), for the others: at the highest dose activity change, negative = inhibition, hits mostly inhibitors | actives 4.4% (n = 360,000); further: on the % scale 0 is the no-effect control and ±100 the full control effect; nearly all actives have a fitted effect of over 60% in size
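In this displacement format the biotinylated H3(5-23) peptide acetylated at Lys14 serves as ligand at 50 nM, with BAZ2B at 50 nM in PBS pH 7.4 containing 0.01% Tween-20. Donor and acceptor beads are 10 ug/mL final.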
TDP1 inh: blocks human tyrosyl-DNA phosphodiesterase 1. recombinant TDP1, AlphaScreen DNA substrate cleavage. actives 0.28% (n = 350,000). Q9NUW8. Potency, µM (doses to about 130 µM), inactives show at the top dose activity change, negative = inhibition, hits mostly inhibitors; further: on the % scale 0 is the no-effect control and ±100 the full control effect; nearly all actives have a fitted effect of over 40% in size
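AlphaScreen read-out: signal falls as enzyme removes the 3' tyrosine-FITC from a 5'-biotinylated DNA oligo (15 nM, 5 min, RT). Enzyme was E. coli-made recombinant Tdp1 at 1 nM, exposed to compound for 15 min beforehand; beads 10 ug/ml, 10 min.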
JMJD2A Tudor: JMJD2A Tudor domain (human) inhibition; actives 4.4% (n = 390,000); AlphaScreen JMJD2A-Tudor / H3K4me3 peptide binding; O75164; AID 504339; Potency, µM (titrated, usually from 114 µM), inactives show at the top dose activity change, negative = inhibition, usual class: inhibitors; further: on the % scale 0 is the no-effect control and ±100 the full control effect; nearly all actives have a fitted effect of over 50% in size
Target sequence (O75164 whole entry, looked up, the tested form may be a part): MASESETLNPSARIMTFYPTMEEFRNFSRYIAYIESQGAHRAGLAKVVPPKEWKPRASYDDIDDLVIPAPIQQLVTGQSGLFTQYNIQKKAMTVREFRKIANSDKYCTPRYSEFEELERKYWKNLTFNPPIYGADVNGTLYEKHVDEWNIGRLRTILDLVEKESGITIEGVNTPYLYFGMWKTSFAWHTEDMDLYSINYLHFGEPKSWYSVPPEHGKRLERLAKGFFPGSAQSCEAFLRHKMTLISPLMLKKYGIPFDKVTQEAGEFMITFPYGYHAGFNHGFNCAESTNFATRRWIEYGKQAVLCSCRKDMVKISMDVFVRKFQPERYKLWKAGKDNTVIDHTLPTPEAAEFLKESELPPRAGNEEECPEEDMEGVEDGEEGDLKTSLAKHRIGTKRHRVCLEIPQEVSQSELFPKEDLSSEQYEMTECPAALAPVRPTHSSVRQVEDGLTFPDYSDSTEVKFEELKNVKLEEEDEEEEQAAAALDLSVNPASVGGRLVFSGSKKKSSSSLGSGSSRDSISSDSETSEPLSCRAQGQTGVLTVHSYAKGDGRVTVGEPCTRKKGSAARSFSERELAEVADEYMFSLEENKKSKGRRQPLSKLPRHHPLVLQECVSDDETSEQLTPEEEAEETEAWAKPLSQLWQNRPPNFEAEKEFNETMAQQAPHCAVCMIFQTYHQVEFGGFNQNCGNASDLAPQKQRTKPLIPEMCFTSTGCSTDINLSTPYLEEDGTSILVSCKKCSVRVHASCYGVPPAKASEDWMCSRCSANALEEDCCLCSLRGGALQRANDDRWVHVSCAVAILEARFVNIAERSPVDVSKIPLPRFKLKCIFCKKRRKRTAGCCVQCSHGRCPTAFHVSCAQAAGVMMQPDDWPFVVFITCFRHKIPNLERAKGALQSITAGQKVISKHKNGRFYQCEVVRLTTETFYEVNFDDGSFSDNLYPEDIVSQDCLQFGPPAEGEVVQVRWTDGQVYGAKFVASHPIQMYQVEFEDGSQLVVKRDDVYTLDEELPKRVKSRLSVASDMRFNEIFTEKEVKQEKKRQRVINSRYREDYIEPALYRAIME
G9a inh: blocks human histone lysine methyltransferase G9a; Q96KQ7; G9a H3K9 monomethylation, AlphaScreen, 2 h; Potency, µM (top dose mostly 102 µM), without a hit: at the highest dose activity, negative = inhibition, hits mostly inhibitors; actives 8.8% (n = 350,000); AID 504332; further: on the % scale 0 is the no-effect control and ±100 the full control effect; nearly all actives have a fitted effect of over 75% in size
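AlphaScreen read-out: biotin-H3K9 peptide (500 nM) methylation by 20 nM enzyme with 20 uM SAM, 2 h at room temperature after 15 min compound preincubation; anti-monomethyl H3K9 antibody plus donor/acceptor beads, 10 min dark.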
HP1b binding inh: blocks HP1-beta chromodomain binding to methylated histone tails. P83916. AlphaScreen HP1-beta / biotin-H3K9me3 peptide binding. Potency, µM (top dose mostly 114 µM), without a hit: at the highest dose activity change, negative = inhibition, actives largely listed as inhibitors. actives 0.56% (n = 390,000); further: nearly all actives have a fitted effect of over 70% in size
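AlphaScreen: HP1-beta (50 nM) preformed 30 min with biotin-H3(1-18)K9me3 peptide (50 nM) in PBS pH 7.4, 0.01% Tween-20. Compound added for 30 min at RT, then streptavidin donor/nickel chelate acceptor beads (10 ug/mL) for 30 min.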
Numbers without * were called inactive; ? = inconclusive; / = no result shown; [ ] = another dose, or the depositor's remark. The call rests on the fitted dose curve; in most records, active means well fitted curve in the direction sought with a large enough effect; inconclusive means small, poorly fitted or top-dose-only effect, or another doubt; inactive means no such curve, though single readings can be large; an effect the other way counts as inactive or inconclusive. Potency means the concentration at half of the fitted maximal effect.

SMILES	Sfp PPTase inh	BAZ2B inh	TDP1 inh	JMJD2A Tudor	G9a inh	HP1b binding inh
Cc1ccccc1NC(=O)c1c(C)[nH]c(=S)c(C#N)c1-c1ccco1	56µM*	4%	6%	-18%	1.3µM*	6%
CCn1cc(C(=O)NCCC(=O)NC(C)C)c(=O)c2cc3c(cc21)OCO3	8%	7%	/	-17%	3%	28%
CCCCn1c(N)c(N(CC)C(=O)CSCC(=O)Nc2ccc(OC)cc2)c(=O)[nH]c1=O	/	12%	1%	4%	50µM*	24%
C=CCN1C(=O)c2ccc(C(=O)OCC(=O)N(CC)c3c(N)n(Cc4ccccc4)c(=O)[nH]c3=O)cc2C1=O	/	/	/	-5%	/	27%
CCOC(=O)Cc1ccc(NCc2ccc(Cl)cc2)cc1	-15%	?	2%	?	50µM*	9%
COc1cc(/C=C/C(=O)NC(C)C2CC3CCC2C3)cc(OC)c1OC (stereo not given)	3%	4%	-5%	-5%	20%	19%
CCC(CC)C(=O)OCc1cc(=O)n2nc(C3CC3)sc2n1	/	-8%	6%	-29%	15%[59 µM]	-16%
CCCCN(C(=O)CCCc1nc2ccccc2c(=O)[nH]1)c1c(N)n(CC(C)C)c(=O)[nH]c1=O	/	29%	0%	-12%	15%[59 µM]	34%
CS(=O)(=O)Nc1cccc(-c2cncnc2Nc2ccc(F)cc2)c1	-29%	/	/	/	-3%[0.501 µM]	/
COC(=O)c1c(NC(=O)CCCOc2ccc(C)cc2)sc2c1C(C(=O)OC)CC2 (stereo not given)	/	?	1%[12.3 µM]	-23%	1.1µM*	?
CCN1C(=O)/C(=C2/C=Cc3cc(C)ccc3N2CC)N(C)C1=S	?	40µM*	7%	16µM*	11µM*	?
Cn1c(=O)oc2cc(S(=O)(=O)NC(Cc3ccccc3)C(=O)NCc3ccccc3Cl)ccc21 (stereo not given)	/	1%[57.1 µM]	7%	6%	4%[59 µM]	42%
CCOCCCn1c(SCC(=O)Nc2ccc(C)cc2)nc2ccccc2c1=O	/	7%	1%	-10%	10%[59 µM]	1%
OCCN1CCN(CC(O)COc2ccc(Cl)cc2)CC1 (stereo not given)	8%	?	2%	-24%	50µM*	16%
COc1ccccc1NC(=O)Cn1c(SCC(=O)N(C)c2ccccc2)nc2ccccc21	/	-27%	1%	-23%	-3%[59 µM]	16%
Cn1c(=S)c2[nH]c(SCCN)nc2n(C)c1=O	/	/	/	1.1µM*	/	-14%
COc1cc(/C=N/NC(=O)c2ccc(-n3cccc3)cc2)ccc1O	-2%	?	3%	?	79µM*	-34%
COc1ccc(CCn2c(-c3ccco3)nc3nc4ccccc4nc32)cc1	35µM*	15%	9%	-8%	-39%[12.7 µM]	22%
COc1ccc(C2(CNC(=O)c3ccccc3)CCCC2)cc1OC	33%	2%	1%	-10%	-3%	30%
Cc1ccc(C(C)C)c(OCC(=O)NNCC(=O)Nc2cccc(F)c2)c1	/	/	1%	-18%	/	49%
CCNC(=S)NCCN1CCOCC1	22%	5%	-3%	-4%	32%[59 µM]	32%
CC(C)n1c(NCc2ccc(Cl)cc2)nc2ccccc21	13%	3%	/	-5%	/	26%
Cc1ccc(C)c(NC(=O)c2cc(S(=O)(=O)N3CCCCC3)ccc2N2CCOCC2)c1	/	11%	2%	-17%	19%[12.7 µM]	33%
Cc1ccccc1CC1(CO)CCCN(C(=O)c2ccc3ncccc3c2)C1 (stereo not given)	-3%	1%	5%	8.9µM*	/	-2%
CCOC(=O)N1CC(C)N(CC(O)CN2CCOCC2)CC1C (stereo not given)	/	/	/	-7%	/	32%[57 µM]
SMILES	Sfp PPTase inh	BAZ2B inh	TDP1 inh	JMJD2A Tudor	G9a inh	HP1b binding inh
COc1ccc(Br)cc1C(=O)Nc1ccc(N2CCCC2)cc1	-5%	22µM*	11%	?	/	?
COc1cc(/C=N/Nc2ccc(Cl)c(C(=O)O)c2)ccc1OC(=O)c1ccccc1F	-22%	?	9%	?	40µM*	-11%
COc1cc(-c2nc3n(n2)C(c2ccc(F)cc2)C(C(N)=O)=C(C)N3)cc(OC)c1OC (stereo not given)	/	2%	/	-1%	-36%[59 µM]	34%
COc1ccccc1C=NNC(=O)NN=Cc1ccccc1OC	/	/	/	-30%	/	23%
CC(=O)Nc1ccc(OC(C)=O)cc1	-1%	/	-3%	/	2%[12.7 µM]	/
COc1ccc(C)cc1Nc1n[n+](-c2ccccc2)c(-c2ccc(C(=O)O)cc2)s1	56µM*	40µM*	/	35µM*	10µM*	-8%
CCc1ccccc1N(CC(=O)N1CCN(c2ccc(F)cc2)CC1)S(C)(=O)=O	15%	-10%	1%	?	79µM*	20%
Cc1ccc(/C=C/c2nc3sc(C(=O)O)c(C)c3c(=O)[nH]2)cc1[N+](=O)[O-]	79µM*	89µM*	11µM*	?	7.1µM*	-8%
O=C(CC1Oc2ccccc2NC1=O)NC1CCCC1 (stereo not given)	-1%	-3%	4%	-6%	-7%	51%
Cc1nc2cc(NC(=O)Nc3ccc(N4CCOCC4)cc3)ccc2n1C	8%	-22%	-12%	-19%	8.9µM*	18%
COc1cc(/C=N/N2C(=O)CSC2=S)cc(Br)c1O	-6%	40µM*	?	45µM*	45µM*	?
